Source: PubChem (National Center for Advancing Translational Sciences (NCATS))
SNCA expr inh = SNCA gene expression inhibition; 0.17% of 140,000 active; Potency, µM (series often up to 57.2 µM), inactives show top-dose activity change, negative = inhibition, hits mostly inhibitors; AID 1671194; HEK-293 SNCA-luciferase knock-in, luminescence, 24 h;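 note: potency is the fitted concentration of half-maximal effect; plate controls were DMSO cells for no effect and cell-free wells for full effect; nearly all actives have a fitted effect of over 45% in size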
GPT2 inhibitor = GPT2 alanine aminotransferase inhibition; 0.25% of 100,000 active; Q8TD30; Recombinant GPT2, coupled pyruvate oxidase/HRP Amplex Red fluorescence; Potency, µM (titrated, usually from 57.7 µM), inactives show at the top dose activity change, negative = inhibition, most hits filed as inhibitors; note: potency is the fitted concentration of half-maximal effect; nearly all actives have a fitted effect of over 60% in size
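Fluorescence of coupled pyruvate oxidase/HRP/Amplex Red system (50uM Amplex, 30 min, dark) reports pyruvate formed by GPT2. Enzyme reaction: 10ng/uL GPT2, 2mM L-alanine, 250uM a-KG, 30 min room temperature, pH 7.5; 50uM AOA control.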
SNCA viab count = counter-screen for SNCA expression inhibitors: cell viability | AID 1671193 | 0.12% of 150,000 active | HEK-293-SNCA-luc viability, GF-AFC fluorescence, 24 h | Potency, µM (titrated, usually from 57.1 µM), for inactives: at the highest dose activity change, negative = cytotoxicity, usual class: cytotoxic;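 note: potency is the fitted concentration of half-maximal effect; 0% = DMSO-treated cells and -100% = medium-only wells without cells; nearly all actives have a fitted effect of over 30% in size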
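Cytotoxicity counterscreen: after 24 h compound treatment of genome-edited SNCA-luciferase HEK-293 cells, live-cell protease substrate GF-AFC read by fluorescence after 30 min; activity scaled between DMSO (0%) and medium-only (-100%), curves Hill-fitted.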
IP6K1 inhibitor = IP6K1 kinase inhibition; Q92551; IP6K1 kinase, ADP-Glo luminescence, 2 h; stronger effect = lower value; activity change, % (series mostly up to about 58 µM); 0.81% of 140,000 active; AID 1645851; in the data active = activity change below about -25%
Target sequence (Q92551 whole entry, looked up): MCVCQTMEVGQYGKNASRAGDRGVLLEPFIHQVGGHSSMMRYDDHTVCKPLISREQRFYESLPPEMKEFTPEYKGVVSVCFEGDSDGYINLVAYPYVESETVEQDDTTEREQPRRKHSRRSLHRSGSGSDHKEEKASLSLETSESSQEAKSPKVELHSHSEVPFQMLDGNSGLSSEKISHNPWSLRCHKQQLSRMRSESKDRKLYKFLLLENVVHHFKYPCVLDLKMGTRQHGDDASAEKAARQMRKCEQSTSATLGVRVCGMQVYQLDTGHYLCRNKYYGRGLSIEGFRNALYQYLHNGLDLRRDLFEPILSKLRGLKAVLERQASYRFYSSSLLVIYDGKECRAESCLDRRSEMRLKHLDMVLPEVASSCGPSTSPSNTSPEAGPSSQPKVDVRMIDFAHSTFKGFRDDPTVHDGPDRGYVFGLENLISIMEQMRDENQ
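ADP-Glo luminescence measures ADP made by human IP6K1 during a 2 h RT reaction with ATP/IP6 (mix at 1.3 mM/130 uM); top library doses 57.5 and 19.1 uM final.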
IP6K1 conf = human IP6K1 inhibition, confirmatory; shares compounds with IP6K1 inhibitor; recombinant IP6K1 kinase, ADP-Glo luminescence, 2 h; Potency, µM (doses to about 49 µM), without a hit: at the top dose activity change, negative = inhibition, actives largely listed as inhibitors; 13% of 1,200 active; AID 1645852; note: potency is the fitted concentration of half-maximal effect; nearly all actives have a fitted effect of over 65% in size
Numbers without * were called inactive; i = inactive; u = inconclusive; x = not tested or not shown; ! = a repeat was not active; [ ] = another dose, or the depositor's remark. Compounds with a hit are over-represented: about 1.1% of the library has one in this group of screens. Unless noted, calls come from the whole dose curve; as a rule, active = well fitted curve in the direction sought with a large enough effect; inconclusive = small, poorly fitted or top-dose-only effect, or another doubt; inactive = no such curve, though single readings can be large; an effect the other way counts as inactive or inconclusive. Unless noted, % is set by controls: 0 for no effect and ±100 for the full control effect.

SMILES	SNCA expr inh	GPT2 inhibitor	SNCA viab count	IP6K1 inhibitor	IP6K1 conf
COCCNC(=O)c1ccc2c(=O)n(CCOC)c(SCC(=O)c3c[nH]c4ccccc34)nc2c1	u	x	1%	-13	x
Cc1ccc(S(=O)(=O)c2cnc(SCC(=O)Nc3ccc4c(c3)OCCO4)[nH]c2=O)cc1C	8%	x	12%	-25*	u
CCN(CC)CCNC(=O)c1ccc2nc(-c3ccccc3)c(-c3ccc(CN4CCC(n5c(=O)[nH]c6ccccc65)CC4)cc3)nc2c1	u	4%	15µM*!	-1	x
Cn1ncc2c(Nc3cccc(F)c3)ncnc21	18%	x	4%	-28*	u
COc1ccccc1-c1ccc(CN2CCC(NC(=O)Cc3ccc(F)cc3)C2)cc1 (stereo unspecified)	u	i	-1%[12.5 µM]	2	x
CC(=O)c1cccc(Nc2nc(-c3cccc(C)c3)nc3ccccc23)c1	52%	x	-5%	-39*	u
CCOC(=O)C1CCCN(Cc2cn3c(-c4ccc(Br)cc4)nnc3s2)C1 (stereo unspecified)	-12%	x	-16%	-9	x
CC(C)OC(=O)N(C)Cc1cccc(N2CCN(S(=O)(=O)c3c(Cl)cccc3Cl)CC2)c1F	x	x	x	-1	x
O=C(NCC(=O)N1CCOCC1)c1ccc(-c2cccc(C(F)(F)F)c2)cc1	-27%	0%	7%[12.5 µM]	2	x
CC(C)Oc1cccc(-c2nnc(CCC(=O)NCCc3cccs3)c(=O)[nH]2)c1	0%	i	9%	-27*	u
CO[C@H]1C(=O)N(C(C)C)[C@H]1C1CCN(C(=O)NCc2ccc(C)cc2)CC1	5%	i	10%	23	x
O=C(c1ccc2cc[nH]c2c1)N1CCN(C(=O)c2nnn3c2COC(c2ccc(Cl)cc2)C3)CC1 (stereo unspecified)	-8%	i	-25%	-28*	-9%
COc1cc(Cl)c(C)cc1NC(=O)CSc1ncc(S(=O)(=O)c2ccc(C(C)(C)C)cc2)c(=O)[nH]1	0%	x	8%	-9	x
COC(=O)[C@@H]1Cc2nc[nH]c2CN1Cc1ccc(C(=O)O)cc1	2%[87.6 µM]	2%[88.5 µM]	-8%[87.6 µM]	19	x
N#C/C(=C\c1ccc(O)c(O)c1)C(=O)c1ccc(O)c(O)c1	11%	u	-8%	x	x
CCOc1ccc2oc(=O)cc(CN3CCN(c4ccccc4)CC3)c2c1	-15%	x	0%	-17	x
CCOc1ccccc1C(=O)Nc1ccc(S(=O)(=O)Nc2ncccn2)cc1	15%	x	9%	4	x
CC[C@H](CO)Nc1nc(Nc2cccc(-c3ccccn3)c2)c2ncn(C(C)C)c2n1	x	u	-35%	-11	x
COc1ccc2oc(=O)cc(CN3CCN(c4ccc(F)cc4)CC3)c2c1	4%	x	-8%	-25*	-21%
O=C(NCc1nnc2ccc(-c3ccccc3)nn12)c1cc(Cl)ccc1F	-1%	i	-13%	1	x
COCCCn1c(=O)c(C(=O)N2CCN(C(=O)c3ccccc3OC)CC2)nc2cccnc21	-10%	i	8%	4	x
Oc1ccc(/C=C/c2cc(O)cc(O)c2)cc1	u	i	-12%	-60*	9.2µM*
Oc1cccc(-c2c3nc(c(-c4cccc(O)c4)c4ccc([nH]4)c(-c4cccc(O)c4)c4nc(c(-c5cccc(O)c5)c5ccc2[nH]5)CC4)C=C3)c1	74%[25.6 µM]	5%	-28%[23.9 µM]	-53*	u
CSc1ccc(/C=C/c2nc3ccccc3n2S(=O)(=O)c2cccc(Cl)c2)cc1	u	x	-4%	-41*	x
CC(CO)C1CCC2(C)CC3C(CO)CC(O)C3C(C)(O)C/C=C/12 (stereo unspecified)	x	2%[27.3 µM]	-1%	-5	x
SMILES	SNCA expr inh	GPT2 inhibitor	SNCA viab count	IP6K1 inhibitor	IP6K1 conf
Fc1ccc(C2Cn3nnc(-c4nc(-c5ccc6c(c5)OCO6)no4)c3CO2)cc1 (stereo unspecified)	1%	4%	8%	-28*	-16%
COC[C@H]1NC(=O)CC[C@H]1C(=O)NCCCc1ccccc1	23%	i	1%	0	x
Cc1ccccc1C(=O)n1nc(-c2cccnc2)nc1NCc1ccccc1	-3%	x	1%	20	x
O=C(Nc1cc(F)ccc1F)c1cc2nc(-c3ccco3)cc(C(F)(F)Cl)n2n1	-21%	x	8%	-26*	-16%
CN1C[C@H](NCc2ccc(F)cc2)CCC[C@@H](C(=O)NC2CC2)CC1=O	5%[87.6 µM]	4%[88.5 µM]	6%[87.6 µM]	-26*	u
O=C(Nc1cccnc1)c1cc(-c2ccccc2F)cc2c1OCCN2Cc1cccnc1	u	-7%[88.5 µM]	u	-49*	u
Cc1ccc(Nc2ccnc(N3CCC(NC(=O)c4ccc(C)cc4)CC3)n2)cc1	19%	-21%	-26%	-6	x
Cc1ccc(Sc2c(C)nn(C(=O)COc3ccccc3)c2C)cc1	u	x	-7%	-36*	u
Cc1ccc(C2Cn3nnc(C(=O)N4CCC(C(=O)NC5CC5)CC4)c3CO2)cc1 (stereo unspecified)	105%	i	14%	0	x
COc1cc(N2C(=O)CSC23C(=O)N(C)c2ccccc23)cc(OC)c1OC (stereo unspecified)	2%	x	-1%	6	x
CC(=O)Nc1ccc(C(=O)N2CCN(c3cc(-c4ccc(F)cc4)[nH]n3)CC2)cc1	-21%	i	2%	0	x
COc1cc2c(NC3CCN(C(C)C)CC3)nc(C3CCCCC3)nc2cc1OCCCN1CCCC1	36%	-7%	u	-16	x
CC(C(=O)NCc1ccccc1Cl)n1ccc2cc(S(=O)(=O)N3CCCCC3)ccc21 (stereo unspecified)	-27%	x	-4%	37	x
COc1ccccc1C(=O)N1CCCC(c2nnc3n2CCN(C(=O)C2CC2)C3)C1 (stereo unspecified)	u	3%	-3%	1	x
CCN(CC)C1CCOC2(CCN(C(=O)c3sc(C)nc3C)CC2)C1 (stereo unspecified)	3%	-10%	8%	12	x
Cc1cccn2c(=O)c(C(=O)NCCc3ccc(Cl)cc3)cnc12	67%	x	-8%	8	x
COc1ccc(CNC(=O)[C@H]2CCC[C@H]2NC(=O)c2ccc(OC)nc2)cc1	-17%	i	-16%	5	x
O=C(NCC(O)CO)c1ccncc1Nc1ccc(I)cc1F (stereo unspecified)	x	i	2%	5	x
O=C(Oc1ccccc1F)c1nc(SCc2ccccc2F)ncc1Cl	6%	x	9%	-33*	-19%
N#Cc1ccc(CN2CCC3(CC2)CC(=O)c2ccc(Cl)cc2O3)cc1	-29%	-6%	-5%	5	x
CN(Cc1ccc2nsnc2c1)C(=O)c1ccc(CCC(C)(C)O)cc1	-7%	3%	-6%	21	x
